Results taken from PubChem BioAssay (Tox21).
Inconclusive results are not listed. Unmarked numbers belong to inactive results. The source made the active and inactive calls. The call rests on the fitted dose curve; in most records, active means well fitted inhibition curve with a large enough effect in the repeat runs; inconclusive means weak or mixed curves; inactive means no such curve, though single readings can be large or run the other way.

Target: Cytochrome P450 2C19 (Homo sapiens) (UniProt P33261)
Experiment: Cytochrome P450 Family 2 Subfamily C Member 19 (CYP2C19) small molecule antagonists: luciferase reporter qHTS assay (AID 1671197); further: nearly all actives have a fitted effect of over 65% in size
Conditions: P450-Glo CYP2C19 enzyme, luciferin luminescence, 1 h; series mostly up to 115 µM; activity change, negative = inhibition: at the top concentration
Method in brief: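 Quantitative high-throughput screen of the Tox21 library using CYP2C19 with proluciferin substrate. Reaction: NADPH regeneration, 37C, 1 h, after 10 min compound preincubation at room temperature. Readout: luminescence.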
On the % scale 0 is the no-effect control and ±100 the full control effect; potency means the concentration at half of the fitted maximal effect.

Sequence of Cytochrome P450 2C19 (Homo sapiens) (P33261 whole entry, looked up): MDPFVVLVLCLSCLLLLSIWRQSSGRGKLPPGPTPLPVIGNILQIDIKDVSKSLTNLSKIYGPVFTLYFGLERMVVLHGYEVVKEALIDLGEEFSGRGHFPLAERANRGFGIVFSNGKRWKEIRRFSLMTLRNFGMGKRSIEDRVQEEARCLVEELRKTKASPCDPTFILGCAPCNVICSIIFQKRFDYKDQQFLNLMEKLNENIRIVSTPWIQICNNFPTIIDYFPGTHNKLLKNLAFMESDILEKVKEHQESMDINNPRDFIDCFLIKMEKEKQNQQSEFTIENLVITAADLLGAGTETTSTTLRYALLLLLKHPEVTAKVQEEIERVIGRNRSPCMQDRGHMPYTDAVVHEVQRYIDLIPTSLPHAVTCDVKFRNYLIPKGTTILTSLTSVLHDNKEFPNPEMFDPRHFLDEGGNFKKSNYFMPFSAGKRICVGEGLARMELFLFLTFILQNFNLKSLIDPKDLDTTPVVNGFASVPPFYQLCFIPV

SMILES	Potency	activity change, negative = inhibition
O=c1c2ccccc2oc2ccccc12	28.3 µM (active)	–
O=S(=O)(O)c1cc(Cl)c(Cl)cc1Cl	–	-9.98%
O=C(O)c1cc(C(=O)O)cc([N+](=O)[O-])c1	–	11.3%
COc1ccc(/C=C/S(=O)(=O)NC(=O)c2ccc(C)cc2Cl)cc1	–	-29.2%
C[C@@H](O)[C@H]1C(=O)N2C(C(=O)O)=C(S[C@@H]3CN[C@H](CNS(N)(=O)=O)C3)[C@H](C)[C@H]12	9.77 µM (active)	–
COC(=O)Cc1cccc2ccccc12	79.6 µM (active)	–
CCCC1CCCC(=O)O1 (stereo not given)	–	-8.65%
CCC1=C(C)CN(C(=O)NCCc2ccc(S(=O)(=O)NC(=O)NC3CCC(C)CC3)cc2)C1=O (stereo not given)	–	27.6% [at 52.9 µM]
C[C@H]1C[C@H]2[C@@H]3CCC4=CC(=O)C=C[C@]4(C)[C@@]3(F)[C@@H](O)C[C@]2(C)[C@@]1(O)C(=O)COP(=O)(O)O	–	20.7%
O=C(O)c1c2ccccc2cc2ccccc12	–	-11.5%
CCC(C)C1N=C(C)C(C)S1 (stereo not given)	39.9 µM (active)	–
O=c1[nH]nc(-c2ccc([N+](=O)[O-])o2)o1	79.6 µM (active)	–
CC1=C(C)C(=O)C(C(CCCCCC(=O)O)c2ccccc2)=C(C)C1=O (stereo not given)	24.5 µM (active)	–
FC(F)(Cl)C(F)(Cl)Cl	–	-29.8%
CCOCCn1c(N2CCCN(C)CC2)nc2ccccc21	–	14% [at 52.9 µM]
CCCCCCCCNC	22.4 µM (active)	–
CCOC(OCC)OCC	–	28.6%
O=C(Nc1ccccc1)c1cc([N+](=O)[O-])ccc1Cl	22.4 µM (active)	–
COC=O	–	14.6% [at 10.5 µM]
C1=COCCC1	–	-2.15%
